Test results: PubChem BioAssay (NCI)
This is part of a sample that, as a whole, favours compounds with a hit. Of some 83,000 tested, about 20% had one in any assay.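 Values shown are percent growth following 48 h exposure of cells in 96-well plates to a single concentration of compound; below 10 was considered active.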 Values without a mark were called inactive. The source made the active and inactive calls.

Assays:
Assay in all cases: NCI-60 one-dose screen, 48 h (100 = growth as untreated, 0 = no growth, -100 = all killed)
Settings in all cases: 10 µM unless noted
[1] = test system: SK-MEL-2 melanoma
[2] = test system: EKVX NSCLC
[3] = test system: SN12C renal
[4] = test system: UO-31 renal
[5] = test system: TK-10 renal
[6] = test system: ACHN renal
[7] = test system: A498 renal
[8] = test system: CCRF-CEM leukemia
[9] = test system: MOLT-4 leukemia
[10] = test system: SR leukemia

SMILES	growth [1]	growth [2]	growth [3]	growth [4]	growth [5]	growth [6]	growth [7]	growth [8]	growth [9]	growth [10]
O=C(CN1N=C(c2ccc(F)cc2)CCC1=O)Nc1nccs1	101%	98.3%	96.9%	87.6%	-95.6% (active)	107%	84.1%	94%	97.5%	92.8%
O=C(Nc1cc(Nc2ncccc2-c2ncnc3nc[nH]c23)ccc1F)c1cc(C(F)(F)F)cc(C(F)(F)F)c1	-40% (active)	20.4%	16.5%	-37.4% (active)	-16.9% (active)	-7.8% (active)	-19.1% (active)	2.41% (active)	-33.6% (active)	-21.1% (active)
CC(=O)c1cc2c(N)c(C(=O)Nc3ccccn3)sc2nc1C	53.6%	74.7%	92.7%	86.7%	90.8%	98.9%	30.3%	102%	98.2%	69.2%
CCOC(=O)NC(Cc1ccccc1)c1ccccc1 (stereo not given)	99.2%	105%	106%	93.2%	96%	109%	94%	98.1%	85.8%	81.7%
CCCCN(CCCC)CC(CN(CC)CC)OC(=O)Nc1ccccc1 (stereo not given)	99.4%	91.7%	94.4%	69.7%	85.5%	99.2%	117%	98.1%	80.8%	86.3%
Cn1c2c(c3ccc(-c4ccn[nH]4)cc3c1=O)C(=O)c1ccccc1-2	118%	20.2%	7.3% (active)	19.2%	71.6%	-8.82% (active)	60%	2.31% (active)	-1.45% (active)	1.32% (active)
Cc1[nH]c2ncnc(Oc3ccc(NC(=O)Nc4ccc(Cl)c(C(F)(F)F)c4)cc3)c2c1C	61.2%	43%	69%	70.1%	81.1%	39.9%	76%	24.1%	27.4%	9.11% (active)
Cc1c(Cl)cccc1NC(=O)c1sc2nc3c(cc2c1N)CCCCCC3	11.8%	39.8%	42.4%	55.4%	44.9%	41.8%	-9.95% (active)	10.9%	17.3%	16%
COc1ccc(C2CC(c3ccc(OC)cc3O)=NN2c2ccc(S(N)(=O)=O)cc2)cc1 (stereo not given)	58.7%	20.9%	54.2%	27.6%	43.9%	29.1%	71.2%	13.5%	4.82% (active)	8.1% (active)
N#Cc1c(-c2ccc(F)cc2)c(C#N)c2c(C#N)c(N)nn2c1N	102%	96.8%	104%	75.4%	86.4%	95.7%	93.7%	104%	85.9%	93.7%
COc1cccc(C(=O)OCCn2nc3c4c(cccc42)C(=O)c2ccccc2-3)c1O	78.7%	56.1%	41.5%	62.6%	85.5%	56.6%	81.7%	18.3%	29.7%	21.2%
COc1ccc(/C=C/C(=O)/C=C(/C=C/c2ccc(OC)c(OC)c2)OB(F)F)cc1OC	76.8%	38%	-5.34% (active)	40%	36.9%	-15.8% (active)	95.7%	-12% (active)	1.45% (active)	0.197% (active)
C=C(C)[C@@H]1CC[C@]2(C(=O)n3ccnc3)CC[C@]3(C)[C@H](CC[C@@H]4[C@@]5(C)CCCNC(C)(C)[C@@H]5CC[C@]43C)[C@@H]12	53.5%	61.9%	29.6%	43.8%	70.5%	46.6%	84%	0.353% (active)	-15.9% (active)	-33% (active)
CC1(C)Cc2c(Br)c(Br)c(Br)c(OCC(O)CN3CCOCC3)c2O1 (stereo not given)	-46.5% (active)	102%	104%	-87.3% (active)	67%	93.4%	84.3%	9.89% (active)	40.1%	24.9%
CCN1CCN(c2ccc(NC(=O)Nc3nc4ccc(-c5ccccc5OC)cc4s3)cc2)CC1	-65.5% (active)	-68.4% (active)	-82.1% (active)	-91.6% (active)	-48% (active)	-95.5% (active)	70.2%	-17.3% (active)	-51.7% (active)	-38% (active)
Cc1ccn2c3c(c(C(=O)O)c2c1)C(=O)c1ccccc1C3=O	68.9%	83%	78.8%	63.7%	142%	86.2%	89.2%	89.5%	84.8%	80%
COc1cc2c(Nc3ccc(NC(=O)Nc4ccc(Cl)c(C(F)(F)F)c4)c(Cl)c3)ncnc2cc1OCCCN1CCN(C)CC1	-37.9% (active)	52.5%	18.6%	54.9%	20.5%	35%	39.7%	-15.4% (active)	-43.7% (active)	-40.5% (active)
Nc1ccccc1NC(=O)c1ccc(CSc2nc(N3CCOCC3)c3cccn3n2)cc1	-28.9% (active)	25.8%	16.6%	-24.8% (active)	-10.7% (active)	16.3%	-12.1% (active)	5.4% (active)	1.08% (active)	13.4%
C=CCn1c(CN2CCN(c3cc4c(cc3F)c(=O)c(C(=O)O)cn4C3CC3)CC2)n[nH]c1=S	104%	101%	104%	83.7%	88.9%	102%	98.2%	90.1%	94.2%	99.1%
c1cc(CNC23CC4CC(CC(C4)C2)C3)cc(C[N+](Cc2cccc(CNC34CC5CC(CC(C5)C3)C4)c2)(Cc2cccc(CNC34CC5CC(CC(C5)C3)C4)c2)Cc2cccc(CNC34CC5CC(CC(C5)C3)C4)c2)c1 (stereo not given)	31.8% [42 µM]	30.7% [42 µM]	7.96% [42 µM] (active)	-8.13% [42 µM] (active)	27.1% [42 µM]	-9.81% [42 µM] (active)	50.1% [42 µM]	3.92% [42 µM] (active)	-21.9% [42 µM] (active)	9.46% [42 µM] (active)
CS(=O)(=O)O[C@@H]1C(=O)N(c2cc3c4ccccc4ccc3c3ccccc23)[C@H]1c1ccc(F)cn1	14.4%	47.1%	40.6%	46.9%	81.7%	52%	14.6%	10.4%	24.3%	11.4%
CCc1c(C(=O)N[C@@H](C(=O)OCc2ccccc2)C(C)O)[nH]c2ccc(Cl)cc12 (stereo not given in full)	106%	73.8%	66.6%	11.7%	33.6%	8.62% (active)	67.7%	79.6%	91.5%	35.1%
NC[C@@H]1CCN(c2cc3c(cc2F)c(=O)n(N)c(=O)n3Cc2ccc(-c3ccccc3)cc2)C1	94.4%	85.3%	87.3%	69.7%	94.7%	95.3%	90.3%	55.4%	50.4%	-26.7% (active)
O=C(O)COc1ccc2c(=O)c3sc4c(=O)c5ccccc5c(=O)c4c3c(=O)c2c1	25.5%	78.9%	-11.6% (active)	43.5%	74.8%	62.7%	-86.9% (active)	56.8%	45.1%	26.6%
O=C1Nc2ccc(Cl)cc2/C1=N/c1nc(-c2ccc(F)cc2)cs1	39.9%	44.5%	54.8%	50.4%	59.2%	48.5%	33.3%	11.1%	1.99% (active)	1.96% (active)
Cc1nnc(/N=C2\NC(=O)/C(=C/c3ccc(N(C)C)cc3)S2)s1	83.1%	82.8%	83.8%	70.6%	87.3%	71.8%	67%	62.6%	80.8%	44.2%
